# According to PubChem BioAssay AID1159580 (chemical genetic matrix, 2015):
# Values joined by “and” are separate entries in the source; they are usually repeats but may differ in a detail not shown here. Identical values can stand only once. In all, about 5,500 compounds went through this assay and about 2,000 (36%) were called active. About 18% were inconclusive and are not listed. Rule as the data show it: active = normalized growth mostly below about 0.91 (no sharp cut-off); inconclusive = no clear call, values can overlap the other calls; inactive = mostly above about 0.92. The list shows a part of the results.
# Assay: chemical genetic growth profiling, strain panel (AID 1159580);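 also: tested at 20 µM; growth read once vehicle control cultures reached saturation at 30 °C; 1 = growth at the plate median or of vehicle wells; lower values mean less growth of the strain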
# Settings: S. cerevisiae deletion strains, growth OD
structure (smiles),measurement,setting,value
CC1=C2C(=CO[C@H](C)[C@H]2C)C(=O)C(C(=O)O)=C1O,normalized growth,"locus YAL021C, strain ccr4, stronger effect = lower value",0.993 (inactive)
same,normalized growth,"locus YAL026C, strain drs2, stronger effect = lower value",0.982 (inactive)
same,normalized growth,"locus YAL030W, strain snc1, stronger effect = lower value",0.977 (inactive)
same,normalized growth,"locus YBL061C, strain skt5, stronger effect = lower value",0.977 (inactive)
same,normalized growth,"locus YBR009C, strain hhf1, stronger effect = lower value",0.975 (inactive)
same,normalized growth,"locus YBR021W, strain FUR4, stronger effect = lower value",0.995 (inactive)
same,normalized growth,"locus YBR023C, strain chs3, stronger effect = lower value",0.97 (inactive)
same,normalized growth,"locus YBR171W, strain sec66, stronger effect = lower value",0.981 (inactive)
same,normalized growth,"locus YBR229C, strain ROT2, stronger effect = lower value",0.978 (inactive)
same,normalized growth,"locus YBR231C, strain swc5, stronger effect = lower value",0.979 (inactive)
same,normalized growth,"locus YBR279W, strain paf1, stronger effect = lower value",0.989 (inactive)
same,normalized growth,"locus YCL011C, strain gbp2, stronger effect = lower value",0.975 (inactive)
same,normalized growth,"locus YCL016C, strain dcc1, stronger effect = lower value",0.967 (inactive)
same,normalized growth,"locus YCL029C, strain bik1, stronger effect = lower value",0.986 (inactive)
same,normalized growth,"locus YCL061C, strain MRC1, stronger effect = lower value",0.967 (inactive)
same,normalized growth,"locus YCL069W, strain vba3, stronger effect = lower value",0.991 (inactive)
same,normalized growth,"locus YCR088W, strain abp1, stronger effect = lower value",0.973 (inactive)
same,normalized growth,"locus YDL005C, strain med2, stronger effect = lower value",0.971 (inactive)
same,normalized growth,"locus YDL035C, strain GPR1, stronger effect = lower value",0.995 (inactive)
same,normalized growth,"locus YDL040C, strain nat1, stronger effect = lower value",0.98 (inactive)
same,normalized growth,"locus YDL074C, strain BRE1, stronger effect = lower value",0.996 (inactive)
same,normalized growth,"locus YDL101C, strain DUN1, stronger effect = lower value",0.989 (inactive)
same,normalized growth,"locus YDL134C, strain PPH21, stronger effect = lower value",0.996 (inactive)
same,normalized growth,"locus YDL185W, strain tfp1, stronger effect = lower value",0.991 (inactive)
same,normalized growth,"locus YDL192W, strain arf1, stronger effect = lower value",0.983 (inactive)
same,normalized growth,"locus YDR001C, strain nth1, stronger effect = lower value",0.98 (inactive)
same,normalized growth,"locus YDR069C, strain doa4, stronger effect = lower value",0.976 (inactive)
same,normalized growth,"locus YDR101C, strain arx1, stronger effect = lower value",0.983 (inactive)
same,normalized growth,"locus YDR137W, strain rgp1, stronger effect = lower value",0.912 (inactive)
same,normalized growth,"locus YDR150W, strain NUM1, stronger effect = lower value",0.981 (inactive)
same,normalized growth,"locus YDR159W, strain sac3, stronger effect = lower value",0.957 (inactive)
same,normalized growth,"locus YDR162C, strain NBP2, stronger effect = lower value",0.978 (inactive)
same,normalized growth,"locus YDR195W, strain ref2",0.969 (inactive)
same,normalized growth,"locus YDR297W, strain sur2, stronger effect = lower value",0.989 (inactive)
same,normalized growth,"locus YDR318W, strain mcm21, stronger effect = lower value",0.989 (inactive)
same,normalized growth,"locus YDR334W, strain swr1, stronger effect = lower value",0.991 (inactive)
same,normalized growth,"locus YDR335W, strain msn5, stronger effect = lower value",0.994 (inactive)
same,normalized growth,"locus YDR388W, stronger effect = lower value",0.979 (inactive)
same,normalized growth,"locus YDR392W, strain spt3, stronger effect = lower value",0.821 (inactive)
same,normalized growth,"locus YDR502C, strain sam2, stronger effect = lower value",0.971 (inactive)
same,normalized growth,"locus YEL003W, strain gim4, stronger effect = lower value",0.988 (inactive)
same,normalized growth,"locus YEL037C, strain rad23, stronger effect = lower value",0.997 (inactive)
same,normalized growth,"locus YEL061C, strain CIN8 (second series), stronger effect = lower value",0.99 (inactive)
same,normalized growth,"locus YEL061C, strain CIN8, stronger effect = lower value",0.979 (inactive)
same,normalized growth,"locus YER015W, strain faa2, stronger effect = lower value",0.98 (inactive)
same,normalized growth,"locus YER016W, strain bim1, stronger effect = lower value",0.976 (inactive)
same,normalized growth,"locus YER110C, stronger effect = lower value",0.985 (inactive)
same,normalized growth,"locus YER111C, strain swi4, stronger effect = lower value",0.983 (inactive)
same,normalized growth,"locus YER155C, strain BEM2 (second series), stronger effect = lower value",0.938 (inactive)
same,normalized growth,"locus YER155C, strain BEM2, stronger effect = lower value",0.982 (inactive)
same,normalized growth,"locus YER167W, strain BCK2, stronger effect = lower value",0.969 (inactive)
same,normalized growth,"locus YFR010W, strain ubp6, stronger effect = lower value",0.991 (inactive)
same,normalized growth,"locus YGL078C, strain dbp3, stronger effect = lower value",0.987 (inactive)
same,normalized growth,"locus YGL086W, strain mad1, stronger effect = lower value",0.96 (inactive)
same,normalized growth,"locus YGL167C, strain pmr1, stronger effect = lower value",0.963 (inactive)
same,normalized growth,"locus YGL173C, strain kem1, stronger effect = lower value",0.983 (inactive)
same,normalized growth,"locus YGL227W, strain vid30, stronger effect = lower value",0.989 (inactive)
same,normalized growth,"locus YGL240W, strain doc1, stronger effect = lower value",0.97 (inactive)
same,normalized growth,"locus YGL248W, strain PDE1, stronger effect = lower value",0.991 (inactive)
same,normalized growth,"locus YGL253W, strain hxk2, stronger effect = lower value",1.01 (inactive)
same,normalized growth,"locus YGR135W, strain pre9, stronger effect = lower value",0.999 (inactive)
same,normalized growth,"locus YGR229C, strain SMI1, stronger effect = lower value",0.989 (inactive)
same,normalized growth,"locus YGR252W, strain gcn5, stronger effect = lower value",1.06 (inactive)
same,normalized growth,"locus YHR013C, strain ard1, stronger effect = lower value",0.94 (inactive)
same,normalized growth,"locus YHR027C, strain rpn1, stronger effect = lower value",0.977 (inactive)
same,normalized growth,"locus YHR030C, strain SLT2, stronger effect = lower value",0.977 (inactive) and 0.85 (active)
same,normalized growth,"locus YHR079C, strain IRE1 (second series), stronger effect = lower value",0.985 (inactive)
same,normalized growth,"locus YHR079C, strain IRE1, stronger effect = lower value",0.794 (active)
same,normalized growth,"locus YHR094C, strain hxt1, stronger effect = lower value",0.975 (inactive)
same,normalized growth,"locus YHR129C, strain ARP1, stronger effect = lower value",0.982 (inactive)
same,normalized growth,"locus YHR142W, strain chs7, stronger effect = lower value",1.01 (inactive)
same,normalized growth,"locus YHR200W, strain rpn10, stronger effect = lower value",0.989 (inactive)
same,normalized growth,"locus YIL066C, strain RNR3, stronger effect = lower value",0.995 (inactive)
same,normalized growth,"locus YIL073C, strain SPO22, stronger effect = lower value",0.993 (inactive)
same,normalized growth,"locus YIL125W, strain kgd1, stronger effect = lower value",0.965 (inactive)
same,normalized growth,"locus YIR030C, strain dcg1, stronger effect = lower value",0.976 (inactive)
same,normalized growth,"locus YJL092W, strain hpr5, stronger effect = lower value",0.989 (inactive)
same,normalized growth,"locus YJL095W, strain BCK1 (second series), stronger effect = lower value",0.974 (inactive)
same,normalized growth,"locus YJL095W, strain BCK1, stronger effect = lower value",0.947 (inactive) and 0.851 (active)
same,normalized growth,"locus YJL115W, strain asf1, stronger effect = lower value",0.987 (inactive)
same,normalized growth,"locus YJL129C, strain trk1, stronger effect = lower value",0.927 (inactive)
same,normalized growth,"locus YJL134W, strain LCB3, stronger effect = lower value",0.975 (inactive)
same,normalized growth,"locus YJL154C, strain vps35, stronger effect = lower value",0.993 (inactive)
same,normalized growth,"locus YJL164C, strain tpk1, stronger effect = lower value",0.974 (inactive)
same,normalized growth,"locus YJL166W, strain qcr8, stronger effect = lower value",0.983 (inactive)
same,normalized growth,"locus YJL168C, strain set2, stronger effect = lower value",0.98 (inactive)
same,normalized growth,"locus YJL187C, strain SWE1 (second series), stronger effect = lower value",0.995 (inactive)
same,normalized growth,"locus YJL187C, strain SWE1, stronger effect = lower value",0.979 (inactive)
same,normalized growth,"locus YJR043C, strain POL32, stronger effect = lower value",1.02 (inactive)
